Measured values reported in PubChem BioAssay (NCATS).
Results filed as inconclusive are left out. The source made the active and inactive calls. The call rests on the fitted dose curve; in most records, active means well fitted curve in the direction sought with a large enough effect; inconclusive means small, poorly fitted or top-dose-only effect, or another doubt; inactive means no such curve, though single readings can be large; an effect the other way counts as inactive or inconclusive.

Experiments:
[1] = biological target: Rap guanine nucleotide exchange factor 3 (Homo sapiens) (UniProt O95398); test: Confirmatory qHTS for antagonist of cAMP-regulated guanine nucleotide exchange factor 3 (EPAC1) (AID 1645880); further: nearly all actives have a fitted effect of over 55% in size; further: potency means the concentration at half of the fitted maximal effect
Rap guanine nucleotide exchange factor 3 (Homo sapiens), sequence (O95398 whole entry, looked up): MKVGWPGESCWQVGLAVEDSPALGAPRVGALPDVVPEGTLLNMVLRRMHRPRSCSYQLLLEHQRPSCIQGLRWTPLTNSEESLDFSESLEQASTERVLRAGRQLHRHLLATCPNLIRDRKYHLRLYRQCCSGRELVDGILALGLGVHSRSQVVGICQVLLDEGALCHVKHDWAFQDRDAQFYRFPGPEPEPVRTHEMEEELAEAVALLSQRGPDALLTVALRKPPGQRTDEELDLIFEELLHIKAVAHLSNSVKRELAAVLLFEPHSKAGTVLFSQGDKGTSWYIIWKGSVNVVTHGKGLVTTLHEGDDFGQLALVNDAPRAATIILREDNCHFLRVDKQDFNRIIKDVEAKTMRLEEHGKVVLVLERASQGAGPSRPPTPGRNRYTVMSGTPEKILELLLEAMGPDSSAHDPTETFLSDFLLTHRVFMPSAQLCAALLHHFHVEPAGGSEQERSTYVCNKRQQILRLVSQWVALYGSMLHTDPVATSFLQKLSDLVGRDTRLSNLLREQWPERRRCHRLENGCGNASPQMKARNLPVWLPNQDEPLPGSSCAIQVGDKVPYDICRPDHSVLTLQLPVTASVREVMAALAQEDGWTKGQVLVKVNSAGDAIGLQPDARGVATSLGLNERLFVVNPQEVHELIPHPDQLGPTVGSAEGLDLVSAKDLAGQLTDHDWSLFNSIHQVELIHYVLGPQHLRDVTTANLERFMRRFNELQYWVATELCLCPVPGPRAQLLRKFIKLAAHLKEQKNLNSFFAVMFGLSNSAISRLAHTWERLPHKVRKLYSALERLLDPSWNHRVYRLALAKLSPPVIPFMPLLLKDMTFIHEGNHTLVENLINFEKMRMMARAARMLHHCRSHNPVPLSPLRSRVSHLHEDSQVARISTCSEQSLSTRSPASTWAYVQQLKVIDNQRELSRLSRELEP
Outline: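 Released BODIPY-GDP fluoresces less than Rap1-bound BODIPY-GDP; the signal is followed at 480/540 nm at 5-min intervals over 30 min, after 5 min at room temperature. Reactions contain 100 nM EPAC1, 250 nM RAP1B-BODIPY-GDP and 50 uM GDP; results are normalized to ATA and DMSO.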

[2] = biological target: Rap guanine nucleotide exchange factor 3 (Homo sapiens) (UniProt O95398); test: Confirmatory qHTS for agonist of cAMP-regulated guanine nucleotide exchange factor 3 (EPAC1) (AID 1645881);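 further: EPAC1 catalysed release of BODIPY-GDP from Rap1B seen as fluorescence loss; 100% = effect of cAMP agonist control; nearly all actives have a fitted effect of over 75% in size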
[3] = biological target: Rap guanine nucleotide exchange factor 4 (Homo sapiens) (UniProt Q8WZA2); test: Confirmatory qHTS for agonist of cAMP-regulated guanine nucleotide exchange factor 4 (EPAC2) (AID 1645884);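 further: nucleotide exchange releases bodipy-GDP from Rap1 and this lowers its fluorescence; on the % scale 0 is the no-effect control and ±100 the full control effect; nearly all actives have a fitted effect of over 65% in size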
Rap guanine nucleotide exchange factor 4 (Homo sapiens), sequence (Q8WZA2 whole entry, looked up): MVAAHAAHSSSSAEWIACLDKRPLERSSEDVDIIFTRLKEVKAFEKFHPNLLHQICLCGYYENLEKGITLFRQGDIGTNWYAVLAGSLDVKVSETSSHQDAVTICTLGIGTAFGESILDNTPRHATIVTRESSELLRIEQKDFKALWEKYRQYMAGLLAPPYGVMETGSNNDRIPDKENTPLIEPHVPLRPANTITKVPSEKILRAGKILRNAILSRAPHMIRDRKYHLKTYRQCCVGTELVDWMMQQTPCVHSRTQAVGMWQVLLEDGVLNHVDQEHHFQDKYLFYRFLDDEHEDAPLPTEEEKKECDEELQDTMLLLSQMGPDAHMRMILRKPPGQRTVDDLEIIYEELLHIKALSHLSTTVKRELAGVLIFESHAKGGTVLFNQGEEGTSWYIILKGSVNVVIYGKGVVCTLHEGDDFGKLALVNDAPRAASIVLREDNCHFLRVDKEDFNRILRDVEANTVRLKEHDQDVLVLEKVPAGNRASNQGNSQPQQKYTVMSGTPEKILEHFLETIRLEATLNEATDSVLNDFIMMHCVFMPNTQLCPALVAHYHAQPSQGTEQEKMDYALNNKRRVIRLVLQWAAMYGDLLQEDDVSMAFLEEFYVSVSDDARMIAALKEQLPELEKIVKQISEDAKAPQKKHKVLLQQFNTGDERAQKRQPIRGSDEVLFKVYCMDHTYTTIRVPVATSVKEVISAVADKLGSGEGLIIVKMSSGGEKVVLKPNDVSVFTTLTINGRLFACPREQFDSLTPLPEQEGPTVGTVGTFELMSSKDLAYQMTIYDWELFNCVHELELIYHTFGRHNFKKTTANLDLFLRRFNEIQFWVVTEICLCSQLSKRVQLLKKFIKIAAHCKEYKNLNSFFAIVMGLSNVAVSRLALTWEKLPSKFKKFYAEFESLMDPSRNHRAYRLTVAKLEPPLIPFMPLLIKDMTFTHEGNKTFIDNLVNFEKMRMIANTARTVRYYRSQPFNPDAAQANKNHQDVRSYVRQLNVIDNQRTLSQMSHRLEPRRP

[4] = biological target: Rap guanine nucleotide exchange factor 4 (Homo sapiens) (UniProt Q8WZA2); test: Confirmatory qHTS for antagonist of cAMP-regulated guanine nucleotide exchange factor 4 (EPAC2) (AID 1645885); further: on the % scale 0 is the no-effect control and ±100 the full control effect; nearly all actives have a fitted effect of over 25% in size
[5] = biological target: Rap guanine nucleotide exchange factor 3 (Homo sapiens) (UniProt O95398); test: Counterscreen qHTS for agonist of cAMP-regulated guanine nucleotide exchange factor 3 (EPAC1) (AID 1645889); further: % of control where 0% means no effect; nearly all actives have a fitted effect of over 40% in size
Outline: (§1)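 Rap1B–BODIPY-GDP (250 nM) with 50 uM GDP; compounds pin-transferred to 9.74 nM–152 uM final (activator) or from 7.32 nM upwards (inhibitor). Fluorescence Ex/Em 480/540 nm read at 5 and 30 min, then after adding cAMP or buffer, at room temperature.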

[6] = biological target: Rap guanine nucleotide exchange factor 3 (Homo sapiens) (UniProt O95398); test: Counterscreen qHTS for antagonist of cAMP-regulated guanine nucleotide exchange factor 3 (EPAC1) (AID 1645888); further: % of control where 0% means no effect
Outline: as §1

[7] = biological target: Cytochrome P450 3A4 (Homo sapiens) (UniProt P08684); test: qHTS Assay for Inhibitors and Substrates of Cytochrome P450 3A4 (AID 884); further: potency means the concentration at half of the fitted maximal effect; nearly all actives have a fitted effect of over 50% in size
Cytochrome P450 3A4 (Homo sapiens), sequence (P08684 whole entry, looked up): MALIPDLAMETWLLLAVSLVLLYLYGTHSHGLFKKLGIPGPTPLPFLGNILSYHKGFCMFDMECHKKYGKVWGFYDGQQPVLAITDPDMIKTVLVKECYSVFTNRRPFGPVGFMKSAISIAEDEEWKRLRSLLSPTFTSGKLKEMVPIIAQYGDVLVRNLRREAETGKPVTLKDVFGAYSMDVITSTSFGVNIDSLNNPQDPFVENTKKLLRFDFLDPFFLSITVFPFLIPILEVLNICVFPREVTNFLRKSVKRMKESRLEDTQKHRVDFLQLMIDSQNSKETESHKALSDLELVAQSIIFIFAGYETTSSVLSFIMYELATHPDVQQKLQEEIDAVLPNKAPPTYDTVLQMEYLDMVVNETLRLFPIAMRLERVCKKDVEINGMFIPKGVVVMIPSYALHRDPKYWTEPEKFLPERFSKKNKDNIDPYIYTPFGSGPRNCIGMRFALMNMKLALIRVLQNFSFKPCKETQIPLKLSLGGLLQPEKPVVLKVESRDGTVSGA
Outline: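 Luminescent readout of luciferin produced by CYP3A4 (20 nM) dealkylation of Luciferin-PPXE, 25 uM (its KM). NADPH-driven reaction ran 60 min at RT after 10 min compound preincubation; data scaled to 57 uM ketoconazole as 100% inhibition.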

[8] = biological target: Cytochrome P450 3A4 (Homo sapiens) (UniProt P08684); test: qHTS Assay for Activators of Cytochrome P450 3A4 (AID 885); further: nearly all actives have a fitted effect of over 65% in size
Outline: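 Luminescent readout of luciferin formed from 25 uM Luciferin-PPXE (KM level) by 20 nM CYP3A4 in 200 mM KPO4, with 60 min NADPH-driven reaction at room temperature after 10 min compound exposure. Ketoconazole (57 uM) defined 100% inhibition.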

[9] = Confirmation and Secondary Assay for Modulators of Hemoglobin Beta Chain Splicing at IVS2 654 locus (AID 910);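 further: HeLa cells stably carrying EGFP split by mutant beta-globin IVS2-654 intron; % of control where 0% means no effect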
Outline: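 HeLa cells stably expressing EGFP interrupted by β-globin IVS2-654 intron, seeded overnight in Opti-MEM/2% FCS, then treated 2 days at 37 °C. Restored splicing read as total peak GFP intensity per well by laser scanning cytometry (488 nm excitation, 500–520 nm emission); 500 nM antisense PNA as control.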

[10] = Confirmation and Secondary Assay for Modulators of Hemoglobin Beta Chain Splicing at IVS2 705 locus (AID 930);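 further: HeLa cells stably expressing the EGFP-705 splicing reporter; GFP fluorescence per well restored by corrected splicing of the IVS2-705 intron in EGFP; series mostly up to about 46 µM; % of control where 0% means no effect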
Outline: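 Read-out: total peak GFP fluorescence per well (488 nm excitation, 500-520 nm emission) by laser-scanning cytometry. Cells: HeLa EGFP-705 splicing reporter, 2 days compound exposure in Optimem/2% FCS.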

[11] = biological target: Ubiquitin carboxyl-terminal hydrolase 1 (Homo sapiens) (UniProt O94782); test: Inhibitors of USP1/UAF1: Pilot qHTS (AID 504865);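 further: rhodamine fluorescence freed from ubiquitin-rhodamine substrate followed over time; top concentration of the series differs between compounds; on the % scale 0 is the no-effect control and ±100 the full control effect; nearly all actives have a fitted effect of over 35% in size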
Ubiquitin carboxyl-terminal hydrolase 1 (Homo sapiens), sequence (O94782 whole entry, looked up): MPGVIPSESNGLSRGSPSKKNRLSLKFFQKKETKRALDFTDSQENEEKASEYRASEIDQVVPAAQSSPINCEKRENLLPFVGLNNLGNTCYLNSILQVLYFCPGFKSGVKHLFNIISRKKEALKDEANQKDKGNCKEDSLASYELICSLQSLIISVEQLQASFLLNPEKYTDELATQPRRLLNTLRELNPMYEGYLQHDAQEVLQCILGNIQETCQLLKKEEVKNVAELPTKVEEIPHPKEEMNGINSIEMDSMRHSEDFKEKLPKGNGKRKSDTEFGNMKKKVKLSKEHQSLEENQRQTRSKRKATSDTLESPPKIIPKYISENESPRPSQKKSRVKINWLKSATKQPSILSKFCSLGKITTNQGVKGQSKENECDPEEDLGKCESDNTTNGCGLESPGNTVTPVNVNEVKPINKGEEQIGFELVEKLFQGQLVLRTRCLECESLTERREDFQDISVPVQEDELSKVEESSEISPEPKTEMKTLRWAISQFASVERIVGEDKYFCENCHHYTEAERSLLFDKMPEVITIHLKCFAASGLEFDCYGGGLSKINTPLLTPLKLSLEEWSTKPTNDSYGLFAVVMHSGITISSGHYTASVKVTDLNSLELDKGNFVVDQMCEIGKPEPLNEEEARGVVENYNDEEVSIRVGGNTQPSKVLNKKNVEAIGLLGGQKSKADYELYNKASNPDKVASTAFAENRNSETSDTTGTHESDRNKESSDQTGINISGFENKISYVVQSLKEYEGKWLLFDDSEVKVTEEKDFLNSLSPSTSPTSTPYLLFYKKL
Outline: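 USP1/UAF1 complex at 1 nM preincubated 15 min at room temperature with compound, then Ub-Rho substrate added at 150 nM final. Fluorescence (480/540 nm) read kinetically in 50 mM HEPES pH 7.8, 0.5 mM EDTA, 1 mM TCEP, 0.1 mg/ml BSA, 0.01% Tween-20.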

NS(=O)(=O)c1ccc(-c2cccc(/C=C3\SC(=O)NC3=O)c2)cc1
active: Potency [1] 33.8 µM
inactive: Potency [2] | Potency [3] | Potency [4] | Potency [5]

Cc1cccc(C(=O)Nc2sc3c(c2C(=O)O)CCCC3)c1
inactive: Potency [2] | Potency [3] | Potency [4] | Potency [6] | Potency [5]

O=C1CC(c2ccc(O)c(O)c2)Oc2cc(O)cc(O)c21 (centres undefined)
active: Potency [7] 39.8 µM
inactive: Potency [8] | Potency [9] | Potency [10] | Potency [11]

COC(=O)CC1C(C)(C)C(OC(C)=O)C2[C@H](OC(C)=O)[C@]34O[C@]2(O)[C@]1(C)C3CC[C@]1(C)C4=CC(=O)OC1c1ccoc1 (some centres undefined)
inactive: Potency [8] | Potency [9] | Potency [10]
active: Potency [7] 2 µM

O=C(NCCOc1ccccc1-c1ccccc1)c1ccco1
inactive: Potency [1] | Potency [2] | activation [3] 6.96% [at 17.1 µM, percent relative to cAMP agonist control] | Potency [4] | activation [5] 12.2% [at 30.8 µM]
